Article PMC7862700, “An all-to-all approach to the identification of sequence-specific readers for epigenetic DNA modifications on cytosine”

Tests used:
Assay in all cases: DAPPL (digital affinity profiling via proximity ligation, sequencing); 10 mM Tris-HCl pH 7.5, 50 mM NaCl, 1 mM DTT, 4% glycerol, room temperature, 30 min; GST-TFs on glutathione beads, 16-mer random dsDNA library, 0.1% formaldehyde crosslink after washing; high values mean tight binding
[1] = biological target: T1, FEV (Homo sapiens, UniProt Q99581 1-238); conditions: protein: recombinant; tags: N-terminal GST; dsDNA, one strand shown
T1 sequence: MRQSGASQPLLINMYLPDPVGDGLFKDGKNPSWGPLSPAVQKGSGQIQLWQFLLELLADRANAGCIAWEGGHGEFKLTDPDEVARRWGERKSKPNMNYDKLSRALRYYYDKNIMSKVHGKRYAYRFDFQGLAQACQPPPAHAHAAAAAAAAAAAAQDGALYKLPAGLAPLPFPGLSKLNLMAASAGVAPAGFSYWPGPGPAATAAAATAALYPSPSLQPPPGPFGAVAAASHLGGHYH
Outline: (§1)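 Human transcription factors carrying a GST fusion were produced in yeast, bound to glutathione beads, tagged with DNA barcodes and pooled together with a tag-only sample. Each pool was held with 200 nmole of a random double-stranded 16-mer DNA library in Tris/NaCl/DTT/glycerol buffer for 30 min at room temperature, then washed, crosslinked in 0.1% formaldehyde, proximity-ligated with BsaI/T4 ligase (1 h, 37 °C), PCR-amplified and sequenced on an Illumina NextSeq500. Binding signal is the read frequency of each hexamer for a given factor divided by its frequency in the tag-only sample.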

[2] = biological target: ETV5 (Homo sapiens, UniProt P41161 1-510); conditions: protein: recombinant; tags: N-terminal GST; dsDNA, one strand shown
ETV5, sequence (P41161 whole entry): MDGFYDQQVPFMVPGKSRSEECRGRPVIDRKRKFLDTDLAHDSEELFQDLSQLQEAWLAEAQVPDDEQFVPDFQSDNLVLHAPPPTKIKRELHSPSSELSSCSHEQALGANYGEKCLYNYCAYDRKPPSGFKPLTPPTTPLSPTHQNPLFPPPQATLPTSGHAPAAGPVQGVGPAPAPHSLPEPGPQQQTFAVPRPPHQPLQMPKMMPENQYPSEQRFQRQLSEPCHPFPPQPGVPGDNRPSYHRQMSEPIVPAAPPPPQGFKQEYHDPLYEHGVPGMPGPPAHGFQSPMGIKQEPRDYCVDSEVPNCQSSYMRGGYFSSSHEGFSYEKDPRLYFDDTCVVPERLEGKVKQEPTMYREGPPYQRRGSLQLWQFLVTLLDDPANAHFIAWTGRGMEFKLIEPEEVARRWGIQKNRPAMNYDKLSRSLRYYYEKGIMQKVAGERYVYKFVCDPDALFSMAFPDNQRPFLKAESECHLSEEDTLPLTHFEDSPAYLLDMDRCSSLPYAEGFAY
Outline: as §1

[3] = biological target: HSF1 (Homo sapiens, UniProt Q00613 1-529); conditions: protein: recombinant; tags: N-terminal GST; chain copies: 3; dsDNA, one strand shown
HSF1, sequence (Q00613 whole entry): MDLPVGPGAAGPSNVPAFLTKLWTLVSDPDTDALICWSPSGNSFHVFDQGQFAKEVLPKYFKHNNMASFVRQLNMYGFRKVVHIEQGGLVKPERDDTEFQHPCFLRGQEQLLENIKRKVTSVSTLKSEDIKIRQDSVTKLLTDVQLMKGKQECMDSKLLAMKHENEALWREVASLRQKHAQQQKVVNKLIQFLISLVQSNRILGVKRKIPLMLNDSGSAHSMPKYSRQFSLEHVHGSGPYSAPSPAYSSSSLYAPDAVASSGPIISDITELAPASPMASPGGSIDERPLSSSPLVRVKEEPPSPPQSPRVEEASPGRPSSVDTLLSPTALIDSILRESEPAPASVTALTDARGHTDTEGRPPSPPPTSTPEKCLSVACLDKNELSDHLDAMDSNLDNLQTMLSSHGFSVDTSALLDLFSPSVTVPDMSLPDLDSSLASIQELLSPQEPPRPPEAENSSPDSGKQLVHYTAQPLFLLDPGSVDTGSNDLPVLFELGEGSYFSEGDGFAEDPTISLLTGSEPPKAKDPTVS
Outline: as §1

[4] = biological target: T2, SPIC (Homo sapiens, UniProt Q8N5J4 1-248); conditions: protein: recombinant; tags: N-terminal GST; dsDNA, one strand shown
T2 sequence: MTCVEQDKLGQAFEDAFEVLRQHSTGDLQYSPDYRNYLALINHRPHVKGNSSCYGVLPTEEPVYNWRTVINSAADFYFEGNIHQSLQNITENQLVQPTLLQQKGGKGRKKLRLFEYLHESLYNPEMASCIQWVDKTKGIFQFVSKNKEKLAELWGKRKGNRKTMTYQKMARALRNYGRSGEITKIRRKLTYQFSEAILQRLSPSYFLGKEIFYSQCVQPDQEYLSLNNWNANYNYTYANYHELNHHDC
Outline: as §1

[5] = biological target: ELF4 (Homo sapiens, UniProt Q99607 1-663); conditions: protein: recombinant; tags: N-terminal GST; dsDNA, one strand shown
ELF4, sequence (Q99607 whole entry): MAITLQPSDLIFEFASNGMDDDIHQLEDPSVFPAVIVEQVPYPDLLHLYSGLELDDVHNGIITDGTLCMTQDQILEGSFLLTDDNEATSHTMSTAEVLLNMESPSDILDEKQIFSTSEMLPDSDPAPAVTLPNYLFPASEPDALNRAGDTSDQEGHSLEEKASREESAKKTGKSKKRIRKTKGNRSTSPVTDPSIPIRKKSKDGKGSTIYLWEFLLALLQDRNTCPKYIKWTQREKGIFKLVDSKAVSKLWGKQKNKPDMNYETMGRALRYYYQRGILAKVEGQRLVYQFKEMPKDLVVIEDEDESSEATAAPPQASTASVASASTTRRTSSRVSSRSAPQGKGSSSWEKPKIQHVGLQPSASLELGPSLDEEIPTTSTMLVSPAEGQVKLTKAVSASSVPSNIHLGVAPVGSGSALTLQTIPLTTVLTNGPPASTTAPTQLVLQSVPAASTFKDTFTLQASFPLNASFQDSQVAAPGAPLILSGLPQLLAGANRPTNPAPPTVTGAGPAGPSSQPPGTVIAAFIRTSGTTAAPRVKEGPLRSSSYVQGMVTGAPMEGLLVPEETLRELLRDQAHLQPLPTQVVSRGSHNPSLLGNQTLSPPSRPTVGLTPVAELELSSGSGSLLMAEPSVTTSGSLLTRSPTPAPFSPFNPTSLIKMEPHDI
Outline: as §1

[6] = biological target: T3, ELK4 (Homo sapiens, UniProt P28324-2 1-405); conditions: protein: recombinant; tags: N-terminal GST; dsDNA, one strand shown
T3 sequence: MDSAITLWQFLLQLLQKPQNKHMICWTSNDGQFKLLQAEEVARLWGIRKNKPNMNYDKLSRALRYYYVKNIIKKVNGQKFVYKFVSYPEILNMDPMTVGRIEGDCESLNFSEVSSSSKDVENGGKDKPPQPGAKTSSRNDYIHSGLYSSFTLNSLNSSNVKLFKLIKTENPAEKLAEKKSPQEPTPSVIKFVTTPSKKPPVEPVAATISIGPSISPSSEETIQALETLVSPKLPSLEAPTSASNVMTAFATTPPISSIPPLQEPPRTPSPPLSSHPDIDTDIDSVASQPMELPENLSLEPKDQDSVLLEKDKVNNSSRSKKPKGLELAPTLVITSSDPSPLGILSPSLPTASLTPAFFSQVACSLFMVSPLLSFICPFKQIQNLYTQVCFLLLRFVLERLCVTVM
Outline: as §1

[7] = biological target: T4, ETV2 (Homo sapiens, UniProt O00321 1-342); conditions: protein: recombinant; tags: N-terminal GST; dsDNA, one strand shown
T4 sequence: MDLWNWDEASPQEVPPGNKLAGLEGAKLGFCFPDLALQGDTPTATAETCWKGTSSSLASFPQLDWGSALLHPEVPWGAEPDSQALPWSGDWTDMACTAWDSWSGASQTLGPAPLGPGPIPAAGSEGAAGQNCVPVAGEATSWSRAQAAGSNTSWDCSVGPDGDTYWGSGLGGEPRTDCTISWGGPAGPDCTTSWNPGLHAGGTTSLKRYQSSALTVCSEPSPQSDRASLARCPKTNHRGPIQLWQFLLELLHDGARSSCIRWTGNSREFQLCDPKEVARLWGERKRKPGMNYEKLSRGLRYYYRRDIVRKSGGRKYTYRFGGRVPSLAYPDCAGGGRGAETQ
Outline: as §1

[8] = biological target: T5, ELF3 (Homo sapiens, UniProt P78545 1-371); conditions: protein: recombinant; tags: N-terminal GST; dsDNA, one strand shown
T5 sequence: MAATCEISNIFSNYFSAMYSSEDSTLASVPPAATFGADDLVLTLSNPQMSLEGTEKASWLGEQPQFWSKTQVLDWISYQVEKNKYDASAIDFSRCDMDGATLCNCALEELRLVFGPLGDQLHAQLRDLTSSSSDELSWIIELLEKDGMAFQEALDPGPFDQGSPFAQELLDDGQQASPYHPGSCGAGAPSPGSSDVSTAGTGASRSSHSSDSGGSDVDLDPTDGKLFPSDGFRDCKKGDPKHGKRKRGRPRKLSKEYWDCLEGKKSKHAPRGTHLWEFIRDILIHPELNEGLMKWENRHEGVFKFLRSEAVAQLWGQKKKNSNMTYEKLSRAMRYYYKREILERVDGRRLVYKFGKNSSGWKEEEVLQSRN
Outline: as §1

[9] = biological target: CRX (Homo sapiens, UniProt O43186 1-299); conditions: protein: recombinant; tags: N-terminal GST; dsDNA, one strand shown
CRX, sequence (O43186 whole entry): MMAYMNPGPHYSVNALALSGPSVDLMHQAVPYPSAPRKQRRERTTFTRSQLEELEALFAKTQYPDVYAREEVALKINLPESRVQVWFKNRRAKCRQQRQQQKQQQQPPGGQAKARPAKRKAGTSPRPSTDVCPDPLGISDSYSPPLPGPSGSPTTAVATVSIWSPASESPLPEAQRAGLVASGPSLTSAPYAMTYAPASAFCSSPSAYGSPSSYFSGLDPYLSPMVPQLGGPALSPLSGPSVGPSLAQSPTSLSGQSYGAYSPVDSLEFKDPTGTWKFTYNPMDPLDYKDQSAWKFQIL
Outline: as §1

[10] = biological target: ETV1 (Homo sapiens, UniProt P50549 1-477); conditions: protein: recombinant; tags: N-terminal GST; dsDNA, one strand shown
ETV1, sequence (P50549 whole entry): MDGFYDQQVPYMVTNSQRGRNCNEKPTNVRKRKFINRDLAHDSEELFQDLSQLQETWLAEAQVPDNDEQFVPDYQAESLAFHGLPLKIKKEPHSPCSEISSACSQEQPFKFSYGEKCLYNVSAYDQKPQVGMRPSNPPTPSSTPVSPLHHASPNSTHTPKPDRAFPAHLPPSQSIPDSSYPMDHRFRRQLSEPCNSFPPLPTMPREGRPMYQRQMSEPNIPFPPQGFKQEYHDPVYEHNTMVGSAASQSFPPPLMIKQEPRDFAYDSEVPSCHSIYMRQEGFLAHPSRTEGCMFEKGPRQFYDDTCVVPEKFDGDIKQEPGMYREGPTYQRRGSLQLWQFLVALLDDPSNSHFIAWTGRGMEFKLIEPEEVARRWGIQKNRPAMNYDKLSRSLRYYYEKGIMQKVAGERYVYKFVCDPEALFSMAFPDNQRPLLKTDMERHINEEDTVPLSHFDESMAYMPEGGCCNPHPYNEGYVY
Outline: as §1

[11] = biological target: T6, ERF (Homo sapiens, UniProt P50548 1-548); conditions: protein: recombinant; tags: N-terminal GST; dsDNA, one strand shown
T6 sequence: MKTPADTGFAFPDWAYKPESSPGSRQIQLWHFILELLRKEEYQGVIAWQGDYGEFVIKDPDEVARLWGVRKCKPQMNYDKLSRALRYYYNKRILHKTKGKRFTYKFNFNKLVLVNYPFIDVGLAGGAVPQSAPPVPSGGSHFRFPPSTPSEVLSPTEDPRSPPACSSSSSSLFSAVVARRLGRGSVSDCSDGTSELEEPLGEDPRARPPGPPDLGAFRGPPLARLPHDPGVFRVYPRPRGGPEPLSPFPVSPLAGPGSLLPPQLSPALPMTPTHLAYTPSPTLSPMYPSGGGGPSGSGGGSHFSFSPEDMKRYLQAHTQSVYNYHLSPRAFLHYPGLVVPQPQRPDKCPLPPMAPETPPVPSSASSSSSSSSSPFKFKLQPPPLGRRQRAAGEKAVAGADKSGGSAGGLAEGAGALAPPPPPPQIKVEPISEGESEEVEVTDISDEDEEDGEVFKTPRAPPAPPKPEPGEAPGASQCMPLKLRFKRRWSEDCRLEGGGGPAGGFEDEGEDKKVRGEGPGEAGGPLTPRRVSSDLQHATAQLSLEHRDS
Outline: as §1

[12] = biological target: T7, ETV3L (Homo sapiens, UniProt Q6ZN32 1-361); conditions: protein: recombinant; tags: N-terminal GST; dsDNA, one strand shown
T7 sequence: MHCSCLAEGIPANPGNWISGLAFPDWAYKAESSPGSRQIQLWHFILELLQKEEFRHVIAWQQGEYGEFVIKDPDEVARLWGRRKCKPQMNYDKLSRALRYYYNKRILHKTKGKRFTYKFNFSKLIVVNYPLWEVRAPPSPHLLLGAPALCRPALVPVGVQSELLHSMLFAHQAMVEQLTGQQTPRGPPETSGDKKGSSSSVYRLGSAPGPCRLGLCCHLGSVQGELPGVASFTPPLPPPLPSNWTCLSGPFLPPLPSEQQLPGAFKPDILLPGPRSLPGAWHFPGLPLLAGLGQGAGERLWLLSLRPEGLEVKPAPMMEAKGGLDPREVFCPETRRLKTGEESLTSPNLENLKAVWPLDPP
Outline: as §1

[13] = biological target: T8, ETS2 (Homo sapiens, UniProt P15036 1-469); conditions: protein: recombinant; tags: N-terminal GST; dsDNA, one strand shown
T8 sequence: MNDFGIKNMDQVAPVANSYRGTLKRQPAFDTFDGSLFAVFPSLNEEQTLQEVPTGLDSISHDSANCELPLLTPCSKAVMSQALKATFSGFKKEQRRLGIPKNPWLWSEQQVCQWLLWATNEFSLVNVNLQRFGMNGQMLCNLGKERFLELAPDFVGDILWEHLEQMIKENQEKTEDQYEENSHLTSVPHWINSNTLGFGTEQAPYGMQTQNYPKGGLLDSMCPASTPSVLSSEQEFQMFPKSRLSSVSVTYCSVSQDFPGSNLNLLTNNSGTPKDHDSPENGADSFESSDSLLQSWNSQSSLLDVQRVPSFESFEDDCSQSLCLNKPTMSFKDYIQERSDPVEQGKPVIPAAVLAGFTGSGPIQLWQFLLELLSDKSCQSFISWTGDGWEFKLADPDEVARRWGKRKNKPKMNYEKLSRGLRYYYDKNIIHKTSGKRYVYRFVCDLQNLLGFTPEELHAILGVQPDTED
Outline: as §1

[14] = biological target: T9, SPDEF (Homo sapiens, UniProt O95238 1-335); conditions: protein: recombinant; tags: N-terminal GST; dsDNA, one strand shown
T9 sequence: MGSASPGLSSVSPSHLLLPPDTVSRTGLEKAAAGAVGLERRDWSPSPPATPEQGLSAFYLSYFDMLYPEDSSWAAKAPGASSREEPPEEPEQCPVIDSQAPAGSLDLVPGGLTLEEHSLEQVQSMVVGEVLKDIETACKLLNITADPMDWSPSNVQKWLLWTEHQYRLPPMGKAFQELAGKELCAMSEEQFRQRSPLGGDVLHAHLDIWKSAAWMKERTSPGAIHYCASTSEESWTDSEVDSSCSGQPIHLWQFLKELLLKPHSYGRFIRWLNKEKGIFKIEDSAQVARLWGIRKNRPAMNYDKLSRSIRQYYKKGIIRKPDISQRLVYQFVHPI
Outline: as §1

[15] = biological target: T10, ETV7 (Homo sapiens, UniProt Q9Y603 1-341); conditions: protein: recombinant; tags: N-terminal GST; dsDNA, one strand shown
T10 sequence: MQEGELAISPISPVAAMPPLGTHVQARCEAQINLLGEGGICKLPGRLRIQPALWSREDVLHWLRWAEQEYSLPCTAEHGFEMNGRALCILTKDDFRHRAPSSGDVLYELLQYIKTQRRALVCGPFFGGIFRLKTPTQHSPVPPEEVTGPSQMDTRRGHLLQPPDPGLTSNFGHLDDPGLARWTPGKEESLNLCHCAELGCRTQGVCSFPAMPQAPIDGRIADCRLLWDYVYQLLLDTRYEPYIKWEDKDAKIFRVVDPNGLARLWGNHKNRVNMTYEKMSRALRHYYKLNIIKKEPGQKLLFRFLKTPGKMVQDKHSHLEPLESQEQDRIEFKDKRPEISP
Outline: as §1

[16] = biological target: T11, ELF5 (Homo sapiens, UniProt Q9UKW6-2 1-255); conditions: protein: recombinant; tags: N-terminal GST; dsDNA, one strand shown
T11 sequence: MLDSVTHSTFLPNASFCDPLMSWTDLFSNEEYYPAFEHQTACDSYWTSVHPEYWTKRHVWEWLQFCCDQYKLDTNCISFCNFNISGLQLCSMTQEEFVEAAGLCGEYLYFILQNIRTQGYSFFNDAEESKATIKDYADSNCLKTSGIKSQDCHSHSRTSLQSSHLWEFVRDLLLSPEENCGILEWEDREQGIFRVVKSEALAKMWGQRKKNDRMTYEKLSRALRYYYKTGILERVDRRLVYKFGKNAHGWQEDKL
Outline: as §1

[17] = biological target: T12, ETV3 (Homo sapiens, UniProt P41162-2 1-143); conditions: protein: recombinant; tags: N-terminal GST; dsDNA, one strand shown
T12 sequence: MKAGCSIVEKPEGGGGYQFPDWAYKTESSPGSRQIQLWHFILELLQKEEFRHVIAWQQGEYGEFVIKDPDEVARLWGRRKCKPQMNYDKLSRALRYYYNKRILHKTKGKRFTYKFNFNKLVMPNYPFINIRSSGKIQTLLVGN
Outline: as §1

[18] = biological target: ETV6 (Homo sapiens, UniProt P41212 1-452); conditions: protein: recombinant; tags: N-terminal GST; dsDNA, one strand shown
ETV6, sequence (P41212 whole entry): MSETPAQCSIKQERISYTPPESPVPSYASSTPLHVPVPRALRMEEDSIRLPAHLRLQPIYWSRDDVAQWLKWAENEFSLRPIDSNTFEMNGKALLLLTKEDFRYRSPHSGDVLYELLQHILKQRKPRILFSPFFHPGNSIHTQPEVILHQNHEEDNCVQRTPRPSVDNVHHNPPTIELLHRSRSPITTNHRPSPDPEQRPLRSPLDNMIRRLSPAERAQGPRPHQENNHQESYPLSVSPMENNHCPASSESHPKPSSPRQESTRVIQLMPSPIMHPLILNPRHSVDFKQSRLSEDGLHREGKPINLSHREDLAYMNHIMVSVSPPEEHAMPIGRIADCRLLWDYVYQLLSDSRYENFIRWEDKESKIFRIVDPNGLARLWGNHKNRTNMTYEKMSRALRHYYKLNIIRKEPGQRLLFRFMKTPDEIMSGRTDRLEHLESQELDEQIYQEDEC
Outline: as §1

Sequence: CTCCTC
- binding signal [1]: 1.37 fold enrichment (6-mer frequency, TF over GST control)
- binding signal [2]: 1.23 fold enrichment (6-mer frequency, TF over GST control)
- binding signal [3]: 1.16 fold enrichment (6-mer frequency, TF over GST control)
- binding signal [4]: 1.3 fold enrichment (6-mer frequency, TF over GST control)
- binding signal [5]: 1.47 fold enrichment (6-mer frequency, TF over GST control)
- binding signal [6]: 1.41 fold enrichment (6-mer frequency, TF over GST control)
- binding signal [7]: 1.39 fold enrichment (6-mer frequency, TF over GST control)
- binding signal [8]: 1.3 fold enrichment (6-mer frequency, TF over GST control)
- binding signal [9]: 1.08 fold enrichment (6-mer frequency, TF over GST control)
- binding signal [10]: 1.39 fold enrichment (6-mer frequency, TF over GST control)
- binding signal [11]: 1.32 fold enrichment (6-mer frequency, TF over GST control)
- binding signal [12]: 1.61 fold enrichment (6-mer frequency, TF over GST control)
- binding signal [13]: 1.33 fold enrichment (6-mer frequency, TF over GST control)
- binding signal [14]: 1.29 fold enrichment (6-mer frequency, TF over GST control)
- binding signal [15]: 1.29 fold enrichment (6-mer frequency, TF over GST control)
- binding signal [16]: 1.32 fold enrichment (6-mer frequency, TF over GST control)
- binding signal [17]: 1.22 fold enrichment (6-mer frequency, TF over GST control)
- binding signal [18]: 1.38 fold enrichment (6-mer frequency, TF over GST control)
